The results in this text go back to PubChem BioAssay (NCI).

Assay in all cases: NCI-60 one-dose screen, 48 h (100 = growth as untreated, 0 = no growth, -100 = all killed)
Common to all, as to settings: 10 µM unless noted

The test system of assay [1] is SK-MEL-2 melanoma.
Assay [2] relates to EKVX NSCLC.
Assay [3] has as its system SN12C renal.
In assay [4] the test system is UO-31 renal.
For assay [5], the system named is TK-10 renal.
The test system of assay [6] is ACHN renal.
Assay [7] relates to CAKI-1 renal.
For assay [8], the system named is A498 renal.
For assay [9], the system named is CCRF-CEM leukemia.
Assay [10] deals with MOLT-4 leukemia.
The test system of assay [11] is SR leukemia.
The subject of assay [12] is RPMI-8226 leukemia.
The test system of assay [13] is OVCAR-8 ovarian.
The test system of assay [14] is OVCAR-5 ovarian.
Assay [15] relates to OVCAR-4 ovarian.
The subject of assay [16] is SK-OV-3 ovarian.
For assay [17], the system named is IGROV1 ovarian.
Assay [18] has as its system OVCAR-3 ovarian.
In assay [19] the test system is HS 578T breast.
Assay [20] concerns NCI/ADR-RES ovarian.

About 83,000 compounds went through this panel and 20% of them were active in at least one assay; those are over-represented in the sample as a whole.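 Single-dose data. Exposure time 48 hours. Values below 10 considered active.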 A number with no mark means an inactive call. Calls of active or inactive are those of the source.

In the case of `Cc1ccc(Nc2nc(N)nc(Nc3ccc4ccccc4c3)n2)cc1`, the growth in assay [1] was 50.6%; in [2], 72.1%; in [3] it was 40.3%; in [4] it was 46.4%; in assay [5] it was 69%; in assay [6] it was 46.6%. In addition, the growth in [7] was 30.3%; in assay [8], 17.6%; in assay [9] it was 27.8%; in assay [10], 47.9%; in assay [11] it was 26.8%; in assay [12], 48.2%. The growth in assay [13] was 47.7%; in [14], 79.9%; in assay [15] it was 74.7%; in [16] it was 58.4%; in assay [17], 51.4%; in assay [18], 8.67% (active). For the same compound, the values for the growth in assay [19] and in [20] were 47% and 30.6%, respectively.
`COc1cc2c(cc1O)CCc1cc(O)cc(OC)c1-2`: the growth in [1] was 88.6%; in [2], 92.7%; in assay [3], 89.4%; in assay [4], 95.3%; in [5], 126%; in [6], 95.4%. The growth in assay [7] is 94.8%; in [8], 79.4%; in assay [9] it was 70.7%; in assay [10], 74.7%; in assay [11] it was 77.4%; in assay [12], 75.5%. Besides, the growth was 88.1% in assay [13]; 109% in [14]; 94.9% in assay [15]; 96.9% in assay [16]; 105% in assay [17]; 95.6% in assay [18]. Further, the growth is 83.3% in assay [19] and 99% in assay [20].
`Cc1ccc2c(c1)O/C(=C\c1cccc(OCC(=O)c3ccccc3)c1)C2=O`: the growth in assay [1] was 70%; in assay [2], 95.5%; in [3], 107%; in assay [4] it was 78.4%; in assay [5], 133%; in [6], 103%. Moreover, the growth was 85.1% in [7]; 106% in [8]; 129% in assay [9]; -34.3% (active) in assay [10]; 44.9% in [11]; 188% in assay [12]. Further, the growth in assay [13] was 91.7%; in assay [14] it was 109%; in [15], 104%; in assay [16], 108%; in [17], 95.5%; in assay [18], 118%. Besides, the growth in assay [19] is 96.6%; in [20] it was 101%.
Turning to `CCC(=O)OCc1cccc(OC)c1`, the growth is 111% in assay [1]; 91.3% in [2]; 99% in [3]; 92.9% in [4]; 119% in assay [5]; 93% in [6]. For the same compound, the growth in assay [7] is 73.6%; in assay [8], 102%; in assay [9] it was 73.3%; in [10] it was 87.9%; in assay [11], 116%; in assay [12], 84.8%. The growth in [13] was 98.2%; in [14], 118%; in [15], 94.6%; in assay [16], 103%; in [17], 81%; in assay [18] it was 107%. Also, the growth in assay [19] is 101%; in [20] it was 106%.
As for `Oc1cc(O)c2c(=S)cc(-c3ccc(Cl)cc3)oc2c1`, the growth in [1] is 4.4% (active); in assay [2], 70.2%; in assay [3] it was 25.5%; in [4], 18%; in assay [5] it was 58.9%; in assay [6], 23.6%. The growth is 76.5% in assay [7]; 59.1% in [8]; 15.8% in assay [9]; 24.1% in assay [10]; 36.1% in [11]; -4.71% (active) in assay [12]. The growth in assay [13] was 35%; in assay [14] it was 60.3%; in assay [15], 6.46% (active); in assay [16] it was 61.8%; in assay [17], 26.1%; in assay [18] it was 17.6%. Moreover, the growth in [19] is 40.5%; in assay [20] it was 25.5%.
In the case of `CCN(CC)CCCC(C)NCCCNc1cccc2cccnc12` (stereo not given), the growth in assay [1] is 112%; in assay [2] it was 101%; in [3] it was 86.5%; in assay [4] it was 72.2%; in assay [5] it was 97.7%; in [6] it was 108%. For the same compound, the growth in [7] is 98.4%; in assay [8], 81.8%; in assay [9] it was 96.9%; in [10], 94.1%; in assay [11], 91%; in [12], 96.9%. Further, the growth was 91.9% in assay [13]; 125% in [14]; 83.2% in [15]; 89.2% in assay [16]; 99.7% in [17]; 89.8% in assay [18]. Further, the growth is 105% in assay [19] and 92.3% in assay [20].
